The campaign covered roughly 330,000 compounds. About 7,300 (2.2%) were called active. This is one part of a sample in which actives are shown more often than they occur. Unmarked numbers belong to inactive results.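 The calls were made as follows: active = inhibition of at least 40%; inactive = the rest.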

We go through 92 compounds from PubChem BioAssay AID463190 (Sanford-Burnham Center for Chemical Genomics, 2010).

The nature of this assay: growth inhibition of tim10-1 ts yeast – luminescence, uHTS, primary screen (AID 463190).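 Also: mutant grown at 25 °C; 0% = DMSO wells with yeast and 100% = wells holding no yeast.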 The settings on record: S. cerevisiae tim10-1 ts strain growth, BacTiter-Glo, 24 h; at 20 µM; active compounds read high.
Consider `COC(=O)Cc1ccc(NC(=S)NCc2ccccc2)cc1`, for which the inhibition is 21.8%. In the case of `O=C(N/N=C/c1ccc([N+](=O)[O-])cc1)C(=O)N1CCCC1`, the inhibition is 17.3%. In the case of `Cc1cccc(C)c1NC(=O)CSc1nnc(-c2ccccc2)n1Cc1ccc2c(c1)OCO2`, the inhibition was 21.2%.

Turning to `O=c1ccc2c(-c3ccccc3S(=O)(=O)O)c3ccc(O)c(O)c3oc-2c1O`, the inhibition is 38.3%.

In the case of `O=[N+]([O-])c1ccc2nc(-c3ccccn3)[nH]c2c1`, the inhibition was 34.1%. Turning to `Cc1nonc1OCCn1nnnc1N`, the inhibition was 4.98%.

Take `O=C(Cc1ccccc1)Nc1c(C(=O)N2CCCCCC2)cnn1-c1ccccc1`: the inhibition is 29.5%.

For the compound `CC(C)CC(=O)NC(=S)Nc1cc(C(=O)O)ccc1Cl`, the inhibition was -9%.

With `CCOC(=O)c1c(-c2cccc(N)c2)cn2ccccc12`, the inhibition was 10.5%. `CCOC(=O)/C=C/c1ccc(C(F)(F)F)cc1S(=O)(=O)NC(C)(C)C`: the inhibition is 44.1% (active). Turning to `Cc1ccccc1Nc1nc(-c2cccnc2)cs1`, the inhibition is -3.25%. As for `CN[C@H](C(=O)NC[C@H]1O[C@@H](n2cnc3c(N)ncnc32)[C@H](O)[C@@H]1O)[C@@H](C)OCc1ccccc1`, the inhibition was 0.16%. On to `Cc1cccc(NC(=O)c2nc(S(=O)(=O)Cc3ccccc3)ncc2Cl)c1`, for which the inhibition is 23.9%. As for `COc1ccc(CNC(=O)COc2ccccc2C(=O)c2cnn(-c3ccccc3)c2)cc1OC`, the inhibition was 4.14%. Take `COc1ccc(NC(=O)NCCN2CCN(c3ccc(C)cc3)CC2)c(Cl)c1`: the inhibition is -2.17%. In the case of `Cc1cccc(OCCNC(=S)NC(=O)c2cccnc2)c1`, the inhibition is 45.9% (active). In the case of `CCC(C)Cn1c(O)cc2nn(-c3nc4ccccc4s3)c(=O)c-2c1C` (configuration not stated), the inhibition is 0.194%. Take `Cc1ccccc1CC1(CO)CCCN(C(=O)c2cc(-c3ccccc3)no2)C1` (configuration not stated): the inhibition is 42.6% (active). With `Cc1nc(NC(=O)CN(C)S(=O)(=O)c2ccc(Cl)cc2)sc1C` the figure was 4.21%; with `O=C(CN1CCN(c2ncc(C(F)(F)F)cc2Cl)CC1)Nc1ccc2c(c1)OCO2`, 28.8%; with `Nc1c(N(CCO)C(=O)C2CCCCC2)c(=O)[nH]c(=O)n1Cc1ccccc1`, 15.1%. The result for `Cc1cccc(C(=O)NCC(=O)OCC(=O)N2CC3(C)CC2CC(C)(C)C3)c1` (configuration not stated) reads 15.2%; that for `COc1ccc(Cn2c(-c3ccc(Cl)cc3)c[n+]3ccccc23)cc1`, 48.6% (active); that for `COC(=O)c1c(-c2cccs2)csc1NC(=O)CSc1ncnc2sc(C)c(C)c12`, 17.6%. As to `Cn1c(CCCOc2ccc(Cl)cc2Cl)n[nH]c1=S`, the inhibition is 47.8% (active). As to `COc1ccc(/C=C2\SC(=O)N(CCC(=O)NCCCn3ccnc3)C2=O)cc1`, the inhibition is 8.52%. With `COc1cc(/C=N/NC(=O)c2ccc(N3CCCC3=O)cc2)ccc1O`, the inhibition is 13.5%. As for `Cc1ccc(N2CC(C(=O)N3CCC4(CC3)CC(=O)c3ccccc3O4)CC2=O)cc1C` (configuration not stated), the inhibition was 1.3%.

On to `S=C(Nc1cccc(Cl)c1)Nc1ccc2c(c1)OCCO2`, for which the inhibition was 32.9%. For the compound `COc1ccccc1N(CCOc1ccccc1)S(=O)(=O)c1ccccc1`, the inhibition was 7.59%. Consider `C=CCOc1ccc(/C=N/n2cncn2)cc1OC`, for which the inhibition was 6.25%. `CC(C)CC(=O)NC(=S)Nc1ccc(F)cc1F`: the inhibition was 49.5% (active). On to `COc1ccc(CNC(=O)C(C)NCc2ccccc2Cl)cc1` (configuration not stated), for which the inhibition was 21.6%. On to `CCCc1[nH]nc2c1C(c1ccc(OC)c(Cn3nc(C)c(Br)c3C)c1)C(C#N)=C(N)O2` (configuration not stated), for which the inhibition was 11.3%.

For `CC(C)C(=O)Nc1ccc2c3c(cccc13)CC2`, the inhibition is -15.9%. The result for `CC(=O)Nc1ccc(/C=C/C(=O)c2ccccc2)cc1` reads 51.4% (active); that for `COCCCNS(=O)(=O)c1cccc(S(=O)(=O)c2cccc(S(=O)(=O)NCCCOC)c2)c1`, 2.99%; that for `CC1CCCCC1NC(=O)COc1ccc(C#N)cc1` (configuration not stated), -1.06%. With `Cc1cccc(OCC(=O)NCCNC(=O)c2cccnc2)c1` the figure was -27.3%; with `COc1ccccc1N1CCN(C(=O)c2ccc(Cl)c(S(=O)(=O)N3CCCC3)c2)CC1`, 22%. With `COc1cccc(CNc2nc3nc4c(c(=O)n3[nH]2)CCC4)c1`, the inhibition was -3.51%. The result for `N/C(=N\OC(=O)CCc1ccccc1)c1ccc(Cl)cc1` reads 65.2% (active); that for `CCOc1ccccc1N(CC(=O)NC1CCCCC1)C(=O)CCCC(=O)Nc1ccccn1`, 10.6%; that for `COc1ccc(C(=O)COC(=O)c2ccc([N+](=O)[O-])s2)cc1OC`, 57.9% (active).

For the compound `CC(C)(C)CN1CCNC(=O)C1CC(=O)NC1Cc2ccccc2C1` (configuration not stated), the inhibition was 16.6%. Turning to `Cc1ccc(-c2ccc(/C=C(\C#N)C(N)=S)o2)c([N+](=O)[O-])c1`, the inhibition was 57.3% (active). As to `O=C(COC(=O)c1ccncc1)c1ccccc1`, the inhibition was 22.8%. As for `CC(=O)Nc1ccc(S(=O)(=O)N2CCC(C(=O)NC3CC3)CC2)cc1`, the inhibition was 5.84%. Turning to `Cn1cc(CN2CCCCC2c2ccccn2)c(-c2ccc3c(c2)OCCO3)n1` (configuration not stated), the inhibition was 9.13%. Consider `CN1CCN(S(=O)(=O)c2ccc(N3CCN(S(=O)(=O)c4cccs4)CC3)nc2)CC1`, for which the inhibition was -3.27%. As for `CN1CCC(CN)(N2CCN(c3ccccc3)CC2)CC1`, the inhibition is 16.4%. As for `COc1ccc(NC(=O)CCCNC(=O)Cn2cnc3sc4c(c3c2=O)CCCC4)cc1OC`, the inhibition was -24.1%. As for `Cc1ccoc1C(=O)Nc1cccc(Oc2ccccc2)c1`, the inhibition was 49.3% (active). In the case of `CCc1ccc(S(=O)(=O)N/N=C\c2ccc([N+](=O)[O-])o2)cc1`, the inhibition was 30.4%. `Cc1cccc(NC(=S)N2CCC(c3nc4ccccc4s3)CC2)c1`: the inhibition was 47% (active).

Consider `O=C(NC1(C(F)(F)F)NC(=O)N(C2CCCCC2)C1=O)c1ccco1` (configuration not stated), for which the inhibition was 9.83%. As to `Cc1nn2c(c1-c1ccccc1)N=C(c1ccco1)CC2c1ccccc1` (configuration not stated), the inhibition is 45.5% (active). Regarding `c1ccc(Cc2ccc(OCCn3ccnc3)cc2)cc1`, the inhibition is -1.87%. For the compound `CCOC(=O)N1CCN(C(=O)c2cc3c(-c4ccc(Cl)cc4)nn(C)c3s2)CC1`, the inhibition was 40.4% (active). In the case of `CC1(C)CC(=O)C=C(c2ccc(Cl)c(C(F)(F)F)c2)C1`, the inhibition was 0.973%. Take `N/C(=N\OC(=O)/C=C/c1ccccc1)c1ccc(Br)cc1`: the inhibition is 25.9%. Turning to `Cc1nn(C)c(C)c1NS(=O)(=O)c1ccc(OC(F)(F)F)cc1`, the inhibition is -1.38%. `O=C(/C=C/Sc1ncn[nH]1)c1ccc(Cl)cc1`: the inhibition is 61.4% (active).

For the compound `CCN1CCN(c2ccc(NC(=O)c3cnccn3)cc2)CC1`, the inhibition was 4.72%. For `COc1ccc(-c2cnc(SCCNC(=O)c3ccc4c(c3)OCO4)[nH]2)cc1`, the inhibition is -13.2%. The result for `Cc1ccc(OCC(=O)Nn2cnc3ccccc32)cc1` reads 1.81%; that for `CCOc1ccc(C(=O)NC2CCN(C(=O)Nc3ccccc3OC)CC2)cc1`, 6.63%; that for `COc1ccc(CN2CC(C(=O)NCCc3ccc(Cl)cc3)CC2=O)cc1` (configuration not stated), -2.13%. Consider `COCCNC(=S)N/N=C/c1c(C)[nH]c2ccccc12`, for which the inhibition is 16.2%.

For the compound `N#C/C(=C\c1ccc(O)c(O)c1)C(=O)NCc1ccccc1`, the inhibition is -4.07%. Regarding `CC(CCN1CCN=C1N(C)C)c1ccccc1` (configuration not stated), the inhibition was -14.7%. In the case of `Cc1nc(-c2ccc(Cl)cc2)sc1C(=O)NN`, the inhibition is -3.83%. For the compound `COc1ccc(CN(C)C(C)C(=O)NC2CCCc3ccccc32)cc1` (configuration not stated), the inhibition was 23.2%. With `COc1ccccc1C1CCN(c2ccc([N+](=O)[O-])cn2)CC1` the figure was 14.4%; with `c1ccc2c(NCC3CCCO3)nc(-c3ccncc3)nc2c1` (configuration not stated), 33.4%.

As for `O=C(COC(=O)c1ccc(S(=O)(=O)N2CCc3ccccc3C2)cc1)NC(=O)NCc1ccco1`, the inhibition was 0.504%. With `Cc1cccc(OCC(O)Cn2c(N3CCCCC3)nc3c2c(=O)[nH]c(=O)n3C)c1` (configuration not stated) the figure was 12.9%; with `CCOc1cc2[nH]c(=S)n(Cc3ccc(C(=O)N4CCN(C)CC4)cc3)c(=O)c2cc1OCC`, 4.68%; with `CCC(=O)Nc1cccc(C2=NOC3(C2)C[C@@H](C(N)=O)N(C(=O)c2cc([N+](=O)[O-])cc([N+](=O)[O-])c2C)C3)c1` (some centres not stated), 9.39%. Consider `NC(=O)c1ccc(CN2CCC(Cc3ccccc3)CC2)cc1`, for which the inhibition was -11.2%. With `O=C(Nc1ccc2cn[nH]c2c1)c1ccc(S(=O)(=O)N2CCOCC2)cc1` the figure was -2.72%; with `O=C(N/N=C/c1ccc(OCC2COCCO2)cc1)c1ccc(Br)cc1` (configuration not stated), -0.668%. The result for `O=C1c2ccccc2S(=O)(=O)N1CC(O)Cn1c2ccccc2c2ccccc21` (configuration not stated) reads 60.7% (active). As to `Cn1c2ccccc2c(=O)c2c(O)cccc21`, the inhibition was 6.4%.

As to `CCOCCn1c(-c2ccccc2)nc2ccccc21`, the inhibition is -13.4%. As to `O=C(/C=C(O)/C=C/c1ccc(O)cc1)/C=C/c1ccc(O)cc1`, the inhibition was 4.38%. Take `Cc1nnnn1/C(=C\c1ccccc1)C(=O)OCC(=O)N1CC2(C)CC1CC(C)(C)C2` (configuration not stated): the inhibition is 56.1% (active). Take `CS(=O)(=O)n1nc(-c2ccco2)nc1N`: the inhibition was 3.68%. Consider `COc1ccc(C(=O)/C=C/c2ccc(-c3ccccc3)cc2)cc1CSCC(=O)O`, for which the inhibition is 41.5% (active). `CCOC(=O)C1Cn2c(nc3c(c2=O)C(C)(CC)Cc2ccccc2-3)S1` (configuration not stated): the inhibition was 40.7% (active). As to `Cc1nn(C(=O)c2ccoc2C)c(N)c1-c1ccccc1`, the inhibition is 2.61%.

In the case of `ONC(=Nc1ccccc1)c1ccccc1Cl`, the inhibition is 18.6%.
